{"source": "PubChem BioAssay AID602250", "about": "(The Scripps Research Institute Molecular Screening Center, 2012)", "note": "Out of some 360,000 compounds screened, about 2,200 (0.61%) were called active.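 The calls were made as follows: active = inhibition above a per-plate cutoff, the plate's mean sample inhibition plus 3 SD (cut at about 24% in these data); inactive = the rest.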 The sample as a whole holds a higher share of actives than the screen did."}
{"test": "nonselective inhibitors of ATP calcium response in CHO-K1, primary screen, counter-screen for M1 antagonist project, cell-based, Fluo-8 calcium fluorescence, full deck, 1536-well (AID 602250);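 also: 0% = DMSO plus EC80 ATP and 100% = DMSO alone without ATP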", "settings": "CHO-K1 parental, ATP-induced calcium, Fluo-8 fluorescence; at 3 µM; stronger effect = higher value"}
{"smiles": "CCCS(=O)(=O)NC(=O)C1(C)CCCN(C(=O)c2cccs2)C1", "note": "(stereo unspecified)", "inhibition": "-9.34% (inactive)"}
{"smiles": "CC1CCCCN1S(=O)(=O)CCNC(=O)c1ccccc1", "note": "(stereo unspecified)", "inhibition": "14.2% (inactive)"}
{"smiles": "CCNC(=S)NCC", "inhibition": "-17.7% (inactive)"}
{"smiles": "CN(Cc1cccnc1)C(=O)c1cc(COc2ccc3ncccc3c2)on1", "inhibition": "37.4% (active)"}
{"smiles": "Cn1c(=O)[nH]c(=O)c2c1nc(N(CCO)Cc1ccccc1)n2Cc1ccccc1Cl", "inhibition": "-11.1% (inactive)"}
{"smiles": "CC(=O)c1cccc(S(=O)(=O)N2CCC(n3nnc4cc(F)ccc43)CC2)c1", "inhibition": "-5.37% (inactive)"}
{"smiles": "O=C(O)CCn1c(SCc2cc(=O)n3ccccc3n2)nc2ccsc2c1=O", "inhibition": "-10.2% (inactive)"}
{"smiles": "CCOc1ccc2[nH]c(=O)c(CN(CCCO)C(C)=O)cc2c1", "inhibition": "7.13% (inactive)"}
{"smiles": "NC(=O)c1ccc(NC(=O)COC(=O)C(Cc2ccccc2)NC(=O)c2ccccc2)cc1", "note": "(stereo unspecified)", "inhibition": "18.1% (inactive)"}
{"smiles": "CCCNC(=O)c1cc2c(c(-c3cccc(-c4ccc(C#N)cc4)c3)n1)[C@@H](CCO)N(C(=O)CC)C2", "inhibition": "25.5% (active)"}
{"smiles": "COc1cc(OC)nc(N/N=C(\\c2ccccc2)c2ccncc2)n1", "inhibition": "-9.28% (inactive)"}
{"smiles": "N#CC1(Nc2ccc(-c3ccc(Cl)cc3)cc2)CCCC1", "inhibition": "-8.66% (inactive)"}
{"smiles": "COc1cccc(CNC(=O)CCC2CCCN(C(=O)c3cc(C)[nH]n3)C2)c1", "note": "(stereo unspecified)", "inhibition": "-15.8% (inactive)"}
{"smiles": "COc1ccc(-c2nn(C)c(=O)c3ccccc23)cc1CNC(=O)C1CCCCC1", "inhibition": "3.7% (inactive)"}
{"smiles": "CCCc1ccc(-c2c(C)sc(NC(=O)c3ccnn3C)c2C#N)cc1", "inhibition": "29.1% (active)"}
{"smiles": "COc1ccc(S(=O)(=O)Nc2ccc3oc(C)c(C(C)=O)c3c2)cc1", "inhibition": "9.32% (inactive)"}
{"smiles": "Cc1ccsc1C(=O)NCCc1ccco1", "inhibition": "-8.62% (inactive)"}
{"smiles": "COc1ccc(C(C[N+](=O)[O-])n2nc(C)cc2C)cc1", "note": "(stereo unspecified)", "inhibition": "-0.39% (inactive)"}
{"smiles": "Cn1c(SCC(=O)NC2CCCCC2)nnc1-c1cc2ccccc2o1", "inhibition": "-5.47% (inactive)"}
{"smiles": "CCN(C(=O)COC(=O)c1c(NC(C)=O)sc(C)c1C)C1CCS(=O)(=O)C1", "note": "(stereo unspecified)", "inhibition": "-7.84% (inactive)"}
{"smiles": "COc1ccccc1-n1c(C)nc2cc(C(=O)NCc3ccc4c(c3)OCO4)ccc21", "inhibition": "-1.86% (inactive)"}
{"smiles": "Cc1cccn2c(=O)c3cc(C#N)c(=NC(=O)c4cccnc4)n(CC4CCCO4)c3nc12", "note": "(stereo unspecified)", "inhibition": "20.6% (inactive)"}
{"smiles": "CC(=O)c1cccc(NC(=S)N2CCN(S(C)(=O)=O)CC2)c1", "inhibition": "-7.23% (inactive)"}
{"smiles": "NS(=O)(=O)c1ccc(NC(=O)COC(=O)c2c3c(nc4ccccc24)/C(=C\\c2ccc4c(c2)OCO4)CCC3)cc1", "inhibition": "26.9% (active)"}
{"smiles": "O=C(NCc1ccccc1)C1c2ccccc2OCC(=O)N1C1CC1", "note": "(stereo unspecified)", "inhibition": "0.77% (inactive)"}
{"smiles": "COc1ccc(C)cc1NC(=O)CN1c2cccc3cccc(c23)S1(=O)=O", "inhibition": "-7.85% (inactive)"}
{"smiles": "O=S(=O)(Nc1ccccc1)c1ccc(NS(=O)(=O)c2cccs2)cc1", "inhibition": "-3.36% (inactive)"}
{"smiles": "O=C(Nc1ccncc1)c1cc2ccccc2o1", "inhibition": "23.7% (active)"}
{"smiles": "Cc1cc(=O)n2nc(N3CCCC(C(=O)NCc4cccc(Cl)c4)C3)sc2n1", "note": "(stereo unspecified)", "inhibition": "-13.5% (inactive)"}
{"smiles": "N/C(=N\\OC(=O)Cc1ccccc1[N+](=O)[O-])c1ccc(Br)cc1", "inhibition": "-3.46% (inactive)"}
{"smiles": "CCOc1ccccc1N1C(=O)CC(Sc2nccc(C)n2)C1=O", "note": "(stereo unspecified)", "inhibition": "-15.2% (inactive)"}
{"smiles": "CC1(C)C2CCC13CS(=O)(=O)NC3C2", "note": "(stereo unspecified)", "inhibition": "-9.03% (inactive)"}
{"smiles": "Cc1ccc(N(CCC(=O)O)S(=O)(=O)c2cccc(C(F)(F)F)c2)cc1", "inhibition": "3.61% (inactive)"}
{"smiles": "O=C(NC1(C(F)(F)F)N=C2SCCN2C1=O)c1ccco1", "note": "(stereo unspecified)", "inhibition": "23.7% (active)"}
{"smiles": "O=c1cc(CN2CCN(S(=O)(=O)/C=C/c3ccccc3)CC2)c2ccc(O)cc2o1", "inhibition": "6.97% (inactive)"}
{"smiles": "COc1ccc(NC(=O)C(NC(C)=O)C(=O)NCc2ccccc2Cl)cc1", "note": "(stereo unspecified)", "inhibition": "1.86% (inactive)"}
{"smiles": "O=C(NCCCc1ccccc1)c1cc(COc2c(F)cccc2F)on1", "inhibition": "-16.9% (inactive)"}
{"smiles": "COC(=O)C1=C(C(=O)OC)C2(OC1c1ccc(Br)cc1)C(=O)c1ccccc1C2=O", "note": "(stereo unspecified)", "inhibition": "-3.96% (inactive)"}
{"smiles": "CCOC(=O)c1cc2occc2n1CC(=O)NC1CCC(C)CC1", "note": "(stereo unspecified)", "inhibition": "-7.77% (inactive)"}
{"smiles": "CC(=O)c1ccc(NC(=O)C2CCCN2S(=O)(=O)c2cccs2)cc1", "note": "(stereo unspecified)", "inhibition": "24% (active)"}
{"smiles": "O=C(NCCCO)c1cc2c([nH]c3ccccc32)c(-c2ccc(F)cc2)n1", "inhibition": "-6.07% (inactive)"}
{"smiles": "CC1(C(=O)NCc2ccc3c(c2)OCO3)CCN1CCc1ccccc1", "note": "(stereo unspecified)", "inhibition": "-8.04% (inactive)"}
{"smiles": "c1ccc(CCN2CN=C(Nc3nc4ccccc4o3)NC2)cc1", "inhibition": "-10.1% (inactive)"}
{"smiles": "CC(=O)c1ccccc1NC(=O)CC1(CC(=O)O)CCCCC1", "inhibition": "-2.82% (inactive)"}
{"smiles": "CC(=O)Nc1cccc(NC(=O)c2c(-c3ccccc3)noc2C)c1", "inhibition": "26.9% (active)"}
{"smiles": "Cc1scc(C(=O)NNC(=S)NCc2ccccc2)c1C", "inhibition": "-15.3% (inactive)"}
{"smiles": "CCCCOc1ccc(N(CC(=O)NC(C)C)C(=O)CCC(=O)Nc2ccccn2)cc1", "inhibition": "23.1% (inactive)"}
{"smiles": "CC(=O)N1CCCc2cc(S(=O)(=O)N3CCCC(C(=O)N4CCN(c5cccc(Cl)c5)CC4)C3)ccc21", "note": "(stereo unspecified)", "inhibition": "30.4% (active)"}
{"smiles": "NC1=NC2(CCCCC2)N(c2ccc(F)cc2F)C(N)=N1", "inhibition": "13.8% (inactive)"}
{"smiles": "CCCCC(=O)NNC(=S)NC(=O)C(c1ccccc1)c1ccccc1", "inhibition": "61.1% (active)"}
{"smiles": "Cc1cccc(C)c1Nc1nnc(SCC(=O)NCCCN2CCCC2=O)s1", "inhibition": "-7.35% (inactive)"}
{"smiles": "COc1ccc(O)c(C=Nc2cc(C)on2)c1", "inhibition": "-9.65% (inactive)"}
{"smiles": "O=S(=O)(c1cccc(S(=O)(=O)N2CCC(n3nnc4ccccc43)CC2)c1)N1CCCCC1", "inhibition": "25.7% (active)"}
{"smiles": "Cn1c(SCC(=O)N2CCCCC2)nc2c(c1=O)SCC2", "inhibition": "8.86% (inactive)"}
{"smiles": "Cc1nc(CN(C)C(=O)CC2C(=O)NCCN2Cc2ccc(F)cc2)cs1", "note": "(stereo unspecified)", "inhibition": "-6.22% (inactive)"}
{"smiles": "FC(F)(F)COc1nc(N2CCCCC2)nc(N2CCNCC2)n1", "inhibition": "-9.46% (inactive)"}
